{"source": "PubChem BioAssay AID1159580", "about": "(chemical genetic matrix, 2015)", "assay": "chemical genetic growth profiling, strain panel (AID 1159580);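 also: tested at 20 µM; growth read once vehicle control cultures reached saturation at 30 °C; 1 = growth at the plate median or of vehicle wells; lower values mean less growth of the strain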", "settings": "S. cerevisiae deletion strains, growth OD", "note": "Hit rate of the full screen: of about 5,500 compounds, about 2,000 (36%) were called active. Inconclusive results (about 18%) are left out. The list shows a part of the results. Values without a mark were called inactive. Rule as the data show it: active = normalized growth mostly below about 0.91 (no sharp cut-off); inconclusive = no clear call, values can overlap the other calls; inactive = mostly above about 0.92."}
{"smiles": "O=[N+]([O-])c1ccsc1Oc1cccc(C(F)(F)F)c1", "values": [{"measurement": "normalized growth", "setting": "locus YAR019C, strain CDC15, stronger effect = lower value", "result": 0.945}, {"measurement": "normalized growth", "setting": "locus YBL105C, strain PKC1, stronger effect = lower value", "result": 0.986}, {"measurement": "normalized growth", "setting": "locus YBR135W, strain CKS1, stronger effect = lower value", "result": 0.95}, {"measurement": "normalized growth", "setting": "locus YBR136W, strain MEC1, stronger effect = lower value", "result": 0.976}, {"measurement": "normalized growth", "setting": "locus YBR160W, strain CDC28, stronger effect = lower value", "result": 1.01}, {"measurement": "normalized growth", "setting": "locus YDL017W, strain CDC7, stronger effect = lower value", "result": 0.987}, {"measurement": "normalized growth", "setting": "locus YDL028C, strain MPS1, stronger effect = lower value", "result": 0.989}, {"measurement": "normalized growth", "setting": "locus YDL101C, strain DUN1, stronger effect = lower value", "result": 0.958}, {"measurement": "normalized growth", "setting": "locus YDL108W, strain KIN28, stronger effect = lower value", "result": 0.979}, {"measurement": "normalized growth", "setting": "locus YDL132W, strain cdc53, stronger effect = lower value", "result": 0.946}, {"measurement": "normalized growth", "setting": "locus YDL214C, strain PRR2, stronger effect = lower value", "result": 0.909}, {"measurement": "normalized growth", "setting": "locus YDR052C, strain DBF4, stronger effect = lower value", "result": 0.989}, {"measurement": "normalized growth", "setting": "locus YDR054C, strain cdc34, stronger effect = lower value", "result": 0.929}, {"measurement": "normalized growth", "setting": "locus YDR226W, strain ADK1, stronger effect = lower value", "result": 0.973}, {"measurement": "normalized growth", "setting": "locus YDR477W, strain SNF1, stronger effect = lower value", "result": 0.876}, {"measurement": "normalized growth", "setting": "locus YER123W, strain YCK3, stronger effect = lower value", "result": 0.814}, {"measurement": "normalized growth", "setting": "locus YER133W, strain GLC7, stronger effect = lower value", "result": 0.831}, {"measurement": "normalized growth", "setting": "locus YFL009W, strain cdc4, stronger effect = lower value", "result": 0.925}, {"measurement": "normalized growth", "setting": "locus YFL029C, strain CAK1, stronger effect = lower value", "result": 0.94}, {"measurement": "normalized growth", "setting": "locus YFR003C, strain YPI1, stronger effect = lower value", "result": 0.984}, {"measurement": "normalized growth", "setting": "locus YFR019W, strain FAB1, stronger effect = lower value", "result": 0.927}, {"measurement": "normalized growth", "setting": "locus YFR028C, strain CDC14, stronger effect = lower value", "result": 0.955}, {"measurement": "normalized growth", "setting": "locus YGR040W, strain KSS1, stronger effect = lower value", "result": 0.857}, {"measurement": "normalized growth", "setting": "locus YGR052W, strain FMP48, stronger effect = lower value", "result": 0.88}, {"measurement": "normalized growth", "setting": "locus YGR092W, strain DBF2, stronger effect = lower value", "result": 0.769}, {"measurement": "normalized growth", "setting": "locus YHR030C, strain SLT2, stronger effect = lower value", "result": "1.26 [resistant] (active)"}, {"measurement": "normalized growth", "setting": "locus YHR079C, strain IRE1, stronger effect = lower value", "result": 0.962}, {"measurement": "normalized growth", "setting": "locus YHR082C, strain KSP1, stronger effect = lower value", "result": 0.907}, {"measurement": "normalized growth", "setting": "locus YHR205W, strain SCH9, stronger effect = lower value", "result": 0.872}, {"measurement": "normalized growth", "setting": "locus YIL147C, strain SLN1, stronger effect = lower value", "result": 0.979}, {"measurement": "normalized growth", "setting": "locus YJL095W, strain BCK1, stronger effect = lower value", "result": 0.861}, {"measurement": "normalized growth", "setting": "locus YJL128C, strain PBS2, stronger effect = lower value", "result": 0.939}, {"measurement": "normalized growth", "setting": "locus YJL157C, strain FAR1, stronger effect = lower value", "result": 0.887}, {"measurement": "normalized growth", "setting": "locus YJR016C, strain ILV3, stronger effect = lower value", "result": 0.952}, {"measurement": "normalized growth", "setting": "locus YJR066W, strain TOR1 (second series), stronger effect = lower value", "result": 0.71}, {"measurement": "normalized growth", "setting": "locus YJR066W, strain TOR1, stronger effect = lower value", "result": 0.926}, {"measurement": "normalized growth", "setting": "locus YKL048C, strain ELM1, stronger effect = lower value", "result": 0.912}, {"measurement": "normalized growth", "setting": "locus YKL067W, strain YNK1, stronger effect = lower value", "result": 0.905}, {"measurement": "normalized growth", "setting": "locus YKL101W, strain HSL1, stronger effect = lower value", "result": 0.931}, {"measurement": "normalized growth", "setting": "locus YKL193C, strain SDS22, stronger effect = lower value", "result": 0.944}, {"measurement": "normalized growth", "setting": "locus YKL203C, strain TOR2, stronger effect = lower value", "result": 0.887}, {"measurement": "normalized growth", "setting": "locus YLR113W, strain HOG1, stronger effect = lower value", "result": "0.821 (active)"}, {"measurement": "normalized growth", "setting": "locus YLR133W, strain CKI1, stronger effect = lower value", "result": 0.936}, {"measurement": "normalized growth", "setting": "locus YLR403W, strain SFP1, stronger effect = lower value", "result": 0.852}, {"measurement": "normalized growth", "setting": "locus YML070W, strain DAK1, stronger effect = lower value", "result": 0.895}, {"measurement": "normalized growth", "setting": "locus YMR001C, strain CDC5, stronger effect = lower value", "result": 0.956}, {"measurement": "normalized growth", "setting": "locus YMR205C, strain PFK2 (second series), stronger effect = lower value", "result": 0.911}, {"measurement": "normalized growth", "setting": "locus YMR277W, strain FCP1, stronger effect = lower value", "result": 0.94}, {"measurement": "normalized growth", "setting": "locus YNL006W, strain LST8, stronger effect = lower value", "result": 0.946}, {"measurement": "normalized growth", "setting": "locus YNL020C, strain ARK1, stronger effect = lower value", "result": 0.925}, {"measurement": "normalized growth", "setting": "locus YNL161W, strain CBK1, stronger effect = lower value", "result": 0.972}, {"measurement": "normalized growth", "setting": "locus YNL183C, strain NPR1, stronger effect = lower value", "result": 0.869}, {"measurement": "normalized growth", "setting": "locus YNL207W, strain RIO2, stronger effect = lower value", "result": 0.96}, {"measurement": "normalized growth", "setting": "locus YNL222W, strain SSU72, stronger effect = lower value", "result": 0.972}, {"measurement": "normalized growth", "setting": "locus YNL307C, strain MCK1 (second series), stronger effect = lower value", "result": 0.939}, {"measurement": "normalized growth", "setting": "locus YOL078W, strain AVO1, stronger effect = lower value", "result": 0.93}, {"measurement": "normalized growth", "setting": "locus YOL136C, strain PFK27, stronger effect = lower value", "result": 0.89}, {"measurement": "normalized growth", "setting": "locus YOR061W, strain CKA2, stronger effect = lower value", "result": 0.88}, {"measurement": "normalized growth", "setting": "locus YOR119C, strain RIO1, stronger effect = lower value", "result": 0.883}, {"measurement": "normalized growth", "setting": "locus YOR231W, strain MKK1, stronger effect = lower value", "result": 0.849}, {"measurement": "normalized growth", "setting": "locus YOR329C, strain SCD5, stronger effect = lower value", "result": 0.984}, {"measurement": "normalized growth", "setting": "locus YPL031C, strain PHO85, stronger effect = lower value", "result": 0.842}, {"measurement": "normalized growth", "setting": "locus YPL153C, strain RAD53, stronger effect = lower value", "result": 0.846}, {"measurement": "normalized growth", "setting": "locus YPL204W, strain HRR25, stronger effect = lower value", "result": 0.845}, {"measurement": "normalized growth", "setting": "locus YPL209C, strain IPL1, stronger effect = lower value", "result": 0.984}, {"measurement": "normalized growth", "setting": "locus YPL256C, strain CLN2, stronger effect = lower value", "result": 0.991}, {"measurement": "normalized growth", "setting": "locus YPR025C, strain CCL1, stronger effect = lower value", "result": 0.98}, {"measurement": "normalized growth", "setting": "locus YPR106W, strain ISR1, stronger effect = lower value", "result": 0.966}, {"measurement": "normalized growth", "setting": "locus YPR111W, strain DBF20, stronger effect = lower value", "result": 0.96}, {"measurement": "normalized growth", "setting": "strain NNK1, stronger effect = lower value", "result": 0.976}, {"measurement": "normalized growth", "setting": "strain TSCII, stronger effect = lower value", "result": 0.932}]}
